From PubChem BioAssay AID1878 (Sanford-Burnham Center for Chemical Genomics, 2009) come the findings set out here.

The campaign covered roughly 1,000 compounds. About 200 (20%) were called active. Not all results are given here. Measured potencies and affinities stand elsewhere. Unmarked numbers belong to inactive results. Rule as the data show it: active = inhibition above about 55%; inactive = the rest.

Sequence of Dual specificity protein phosphatase 3 (Homo sapiens) (P51452 whole entry, looked up): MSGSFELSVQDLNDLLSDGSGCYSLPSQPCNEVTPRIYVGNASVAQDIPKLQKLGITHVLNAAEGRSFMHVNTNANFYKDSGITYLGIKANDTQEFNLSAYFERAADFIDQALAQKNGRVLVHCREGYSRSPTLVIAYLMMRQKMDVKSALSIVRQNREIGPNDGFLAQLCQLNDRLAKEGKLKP

This assay concerns the target Dual specificity protein phosphatase 3 (Homo sapiens) (UniProt P51452). Briefly: VHR1 phosphatase inhibitors, biochemical (AID 1878). Conditions: recombinant VHR phosphatase, fluorogenic substrate; at 13.3 µM; active compounds read high.
With `Cc1ccc(-n2cccc2/C=C2\C(=N)N3N=C(c4ccco4)SC3=NC2=O)cc1`, the inhibition (in general, the change of the read-out against control, counted positive when it falls) was 98.9% (active). As to `COc1ccccc1CN1CCCC(CN(CCN(C)C)C(=O)C2CCCC2)C1` (centres undefined), the inhibition was -18.4%.

For `Cn1c(=O)c(=O)n(C)c2cc(N3CCOCC3)c(NS(=O)(=O)c3ccc(F)c(Cl)c3)cc21`, the inhibition was -2.4%. Then `CS(=O)(=O)C1=NSC2=NC(=O)/C(=C\c3cccn3-c3ccc(Cl)cc3)C(=N)N21`, with 86.4% (active); and `O=S(=O)(c1ccccc1)N1CCn2c(nc3ccccc32)C1`, with -0.8%. Then `CCn1c(SCC(=O)Nc2ccc(-c3nc4ccc(C)cc4s3)cc2)nnc1-c1ccccc1`, with 88.3% (active); and `Cc1ccccc1NC(=O)CN1C(=O)N/C(=C\c2ccccc2OCc2ccc(C(=O)O)cc2)C1=O`, with 84.1% (active); and `COc1cc2cc(C(=O)Nc3ccc4c(c3)OCCO4)[nH]c2cc1OC`, with -3.4%. Then `O=C(CNC(=O)c1ccco1)Nc1ccc(Br)cc1`, with 7%; and `Cc1ccccc1CCN1CCCC(CN(C)C(=O)C(=O)c2ccco2)C1` (centres undefined), with 9.9%; and `O=C(NC1CCCCC1)c1cc(-c2ccccc2Cl)on1`, with 3.4%.

As for `Cc1ccccc1NC(=O)c1cccc(NC(=O)c2ccco2)c1`, the inhibition was -9.7%. The result for `CC1=C(C(=O)Nc2cccc(C(=O)N3CCC(C(N)=O)CC3)c2)SCCO1` reads 4.8%; that for `Cc1nc2cc(NC(=O)c3ccc(Cl)cc3)ccc2n1C`, -9.5%; that for `O=C(Nc1ccc(Br)cc1F)c1ccc2nsnc2c1`, 0.8%. Then `CCN(CC)C(=O)Cn1cc(C(=O)C(=O)NCCCN2CCCCC2)c2ccccc21`, with 1.8%; and `CC1=CC(=O)c2c(O)ccc(O)c2C1=O`, with 65.2% (active). Then `CCC(Sc1nnc(-c2ccco2)n1C)C(=O)Nc1nnc(C)s1` (centres undefined), with -1.6%; and `C=CCn1c(SCC(=O)c2c(C)[nH]c3ccccc23)nnc1-c1ccncc1`, with 35.6%. `O=C(Nc1cc([N+](=O)[O-])ccc1O)c1cccc(C(=O)Nc2cc([N+](=O)[O-])ccc2O)c1`: the inhibition is 98.4% (active). As for `CC1(C)CC(NC(=O)c2cccc(Cl)c2)CC(C)(C)N1`, the inhibition was 2.3%. Turning to `C=C(C)CCC(C)N1CCC(n2nccc2NC(=O)CCCc2ccccc2)CC1` (centres undefined), the inhibition was -2.3%. The result for `CCOc1ccc(N(C)C(=O)CCc2nnc3ccc(N4CCOCC4)nn23)cc1` reads -3.3%.

Take `CC(C)C(=O)N1CCC(n2nccc2NC(=O)CCc2ccccc2)CC1`: the inhibition was -2.1%.

As for `O=C1COc2ccc(S(=O)(=O)N3CCC(C(=O)NCc4ccc(F)cc4)CC3)cc2N1`, the inhibition was -1.8%. With `CC1CCN(CCCNC(=O)C2CC(=O)N(CCc3ccccc3)C2)CC1` (centres undefined), the inhibition was -14.3%. Then `COc1ccc(C(=O)NCc2ccc(N3CCN(C)CC3)cc2)cc1`, with 21.1%; and `O=C(COCc1cc(-c2ccc3c(c2)OCO3)on1)Nc1cccnc1Cl`, with 2.9%; and `O=C1Nc2ccccc2C1=Nc1ccc(F)cc1`, with -4.5%. Then `CSc1ccc(NC(=O)N2CCN(c3nc4ccccc4s3)CC2)cc1`, with 5%; and `CCOC(=O)C1(Cc2cccc(Cl)c2)CCCN(C(=O)c2cc(CC)on2)C1` (centres undefined), with -6.6%. As to `O=C(CCNS(=O)(=O)c1ccccc1)N1CCCCCC1`, the inhibition is 7.7%. The result for `O=C(N=C1SC2CS(=O)(=O)CC2N1Cc1ccccc1)C1CCCO1` (centres undefined) reads -9.5%; that for `CCOC(=O)c1ccc(NCCc2ccc(OC)c(OC)c2)c(N)c1`, 33%; that for `CCOC(=O)c1sc2ncnc(Nc3cccc(C(=O)O)c3)c2c1C`, -6.2%. For `COc1ccc(C(=O)N2CCN(CCNC(=O)C(=O)Nc3ccc(Br)cc3)CC2)cc1`, the inhibition is 1.9%. The result for `CCCN1CCN(CCCNC(=O)c2ccc(CS(=O)c3ccccc3C)o2)CC1` (centres undefined) reads 1.2%. Then `C=CCNC(=O)N1c2ccccc2Sc2ccccc21`, with 26.2%. In the case of `OCCC1CCCCN1CC(O)COCc1ccc(Cl)cc1` (centres undefined), the inhibition is -7.1%. On to `CC(C)c1ccc(NS(=O)(=O)c2cccc3cccnc23)cc1`, for which the inhibition was -1%.

As to `Cn1c2ccccc2c(=O)c2c(=O)n(C3CCCCCC3)c(C3CCCCC3)nc21`, the inhibition is 95.7% (active). Turning to `CCC(=O)N1CCN=C1SCc1cccc(F)c1`, the inhibition was 0.5%. Turning to `Cc1ccc(NC(=O)COC(=O)c2nn(C)cc2Cl)cc1`, the inhibition was -0.7%. The result for `Cc1nn(CC(=O)NCCCN2CCCCC2)c(=O)c2cc(-c3ccccc3)nn12` reads 22.8%; that for `Oc1cc(Br)ccc1C=Nc1ccc(N2CCCCC2)cc1`, -10%; that for `Cc1ccc(S(=O)(=O)NC2CCCCCC2)cc1C(N)=O`, -4.2%.

With `O=C(Nc1cccc2cccnc12)c1cccc(Cl)c1`, the inhibition was 2.2%. The result for `COc1cccc(C(N)=O)c1OC(=O)Cc1ccccc1F` reads -0.1%. Then `CCc1nn(CC(=O)N2CCN(c3cc(C)ccc3C)CC2)c(=O)c2cc3occc3n12`, with 4.7%; and `Oc1ccc(C23CC4CC(CC(C4)C2)C3)cc1O`, with 5.9%. The result for `Nc1ncc(Br)cc1S(=O)(=O)NCCC(=O)NCc1ccc(F)cc1` reads 4.1%; that for `Cc1occc1C(=O)N1CCCC(CCC(=O)NCc2ccc(F)c(F)c2)C1` (centres undefined), -8.6%. Consider `CC1CCCCN1CCCNC(=O)C1CCN(c2nnc(-n3cccc3)s2)CC1` (centres undefined), for which the inhibition was -30.3%. As for `CCCN1CCC(NC(=O)CC2C(=O)NCCN2Cc2ccccc2C)CC1` (centres undefined), the inhibition is -11.6%. The result for `CN(CCO)c1nc(N)c2c(N)nc3c(c2c1C#N)CC(=O)N3C1CCCC1` reads 2.2%; that for `CSc1sccc1/C=C(/C#N)C(=O)c1ccco1`, 28.9%.

As for `Cn1nc(-c2ccc(C(=O)Nc3ccc(F)cc3)cc2)c2ccccc2c1=O`, the inhibition is 96.2% (active).

For `COC(=O)c1ccc(NS(=O)(=O)c2ccc3c(c2)n(C)c(=O)n3C)cc1`, the inhibition is -7.8%.

Consider `O=C(COc1ccc(S(=O)(=O)N2CCOCC2)cc1)N1CCN(c2ccccc2)CC1`, for which the inhibition was 7.2%. Then `CC1CC(C)CN(CCCNC(=O)C2CCCN(S(=O)(=O)N3CC(C)CC(C)C3)C2)C1` (centres undefined), with 20.9%.

As for `COc1ccc(Nc2nccc(-c3ccc(C#N)cc3)n2)cc1`, the inhibition was -0.6%.

Consider `C/C(=N\NC(=O)CNC(=O)c1cccc(F)c1)c1ccc2ccccc2c1`, for which the inhibition was 1.1%.

Regarding `COc1ccc(C(=O)C2CCCN(C(=O)c3cccc(N(C)C)c3)C2)cc1OC` (centres undefined), the inhibition was 16.4%.

As for `Cc1ccc(S(=O)(=O)N(C)CC(=O)OCC(=O)NC(=O)NC(C)C)cc1`, the inhibition was -21.6%. With `COc1ccc(S(=O)(=O)N2CCCC(C(=O)NCC3CCCO3)C2)cc1C` (centres undefined), the inhibition is -4.1%. As for `NC(=O)C(c1ccccc1)c1ccc(C(=O)c2ccccc2)cc1` (centres undefined), the inhibition is -3.2%. The result for `COc1cc(C(=O)NCC2(c3ccccc3)CCCC2)ccc1OC(C)C` reads -7.1%. Then `Cc1cc(NC(=O)CCSc2ccc(Cl)cc2)no1`, with 2.1%; and `CCC1CCCCN1CCCNC(=O)CS(=O)Cc1nc(-c2ccc(OC)c(OC)c2)oc1C` (centres undefined), with 15.7%; and `CC1CCN(CCNC(=O)C2CCCN(c3ncnc4c3nc3n4CCCCC3)C2)CC1` (centres undefined), with 7.1%. Then `CCN(CC)CCCNC(=O)c1cn(C)c2ccc(S(=O)(=O)N(C)C3CCCCC3)cc2c1=O`, with -8.9%; and `CCC(C)N(C(=O)c1csnn1)C(C(=O)NC1CCCC1)c1ccccc1F` (centres undefined), with 10%; and `CC(C)(C)CC(=O)Nc1ccc(-c2nnc3n2CCCCC3)cc1`, with 27.9%. On to `COc1cc(C(C)=O)ccc1OCC(O)CN1CCN(c2ccc(F)cc2)CC1` (centres undefined), for which the inhibition was -0.4%.

With `COc1ccc(CC(=O)Nc2cccc3c2CCCC3)cc1`, the inhibition was -12.1%. On to `Cc1ccc(C(=O)Nc2ccccc2N2CCCC2)cc1`, for which the inhibition was 21%. The result for `CCN(CC)CCNC(=O)Cn1cnc2sc(C)c(S(=O)(=O)N3CC(C)CC(C)C3)c2c1=O` (centres undefined) reads -8.4%. Then `c1ccc(CCNC2CCCCCC2)cc1`, with 14.2%; and `Cc1cc(C)cc(NCc2cc(=O)oc3cc(C)c(O)cc23)c1`, with 8.5%; and `Cn1nc([N+](=O)[O-])c2c(-c3nc4ccccc4s3)c(N)n(C3CCCCC3)c2c1=O`, with 97.9% (active).

`COc1ccc(O)c(CN2CCN(CCCc3ccccc3)C(CCO)C2)c1` (centres undefined): the inhibition is -8%. Then `C=CCn1c(=O)c2c(nc3n2CCCN3Cc2ccccc2)n(C)c1=O`, with -4%; and `Cc1cccc(CSc2[nH]c(=O)ncc2C)c1`, with 1%; and `COc1ccc(C2=NN(C(=O)CCCC(=O)O)C(c3cn(-c4ccccc4)nc3-c3ccccc3)C2)cc1` (centres undefined), with 91.6% (active). Turning to `CCN1CCN(Cc2nnc(-c3ccc(C)cc3)o2)CC1`, the inhibition was -3.3%. Then `CCOC(=O)c1cc(/C(C)=N/OC(=O)c2ccc(C(C)(C)C)cc2)on1`, with 0.2%; and `c1ccc(NC2=NCCCS2)cc1`, with -2.2%; and `COc1ccc(OCC(O)CN(CC(O)COc2ccc(OC)cc2)c2cccc(O)c2)cc1` (centres undefined), with 3.9%. The result for `Cc1ccc(NC(=O)Cn2c(O)c(N=NC(N)=S)c3ccccc32)cc1` reads 9.9%; that for `COc1ccc(Nc2ccc([N+](=O)[O-])cn2)cc1`, -0.2%; that for `COCCNC(=O)Cn1nc(-c2ccc(C)cc2)c2ccccc2c1=O`, 2.6%. The result for `COc1ccc2c(c1)c(=O)oc1c(C)c(OCc3cc(C(=O)O)oc3C)ccc12` reads 40.3%; that for `COc1ccc(Cl)cc1NCCC(O)c1ccc(F)cc1` (centres undefined), -9.5%; that for `COc1nc(Nc2nc3ccccc3c(=O)[nH]2)nc2ccc(C)cc12`, 89.8% (active).
